# From PubChem BioAssay AID1671190 (National Center for Advancing Translational Sciences (NCATS), 2021)
# The whole screen tested about 580,000 compounds, of which about 6,100 (1.1%) were called active. About 15% were inconclusive and are not listed. Calls come from the whole dose curve; as a rule, active = well fitted inhibition curve with a large enough effect; inconclusive = small, poorly fitted or top-dose-only effect, or another doubt; inactive = no such curve, though single readings can be large or run the other way. Only a selection was taken, and actives are over-represented in it overall.
# Target: Polyunsaturated fatty acid lipoxygenase ALOX12 (Homo sapiens) (UniProt P18054)
# Sequence (P18054 whole entry, looked up): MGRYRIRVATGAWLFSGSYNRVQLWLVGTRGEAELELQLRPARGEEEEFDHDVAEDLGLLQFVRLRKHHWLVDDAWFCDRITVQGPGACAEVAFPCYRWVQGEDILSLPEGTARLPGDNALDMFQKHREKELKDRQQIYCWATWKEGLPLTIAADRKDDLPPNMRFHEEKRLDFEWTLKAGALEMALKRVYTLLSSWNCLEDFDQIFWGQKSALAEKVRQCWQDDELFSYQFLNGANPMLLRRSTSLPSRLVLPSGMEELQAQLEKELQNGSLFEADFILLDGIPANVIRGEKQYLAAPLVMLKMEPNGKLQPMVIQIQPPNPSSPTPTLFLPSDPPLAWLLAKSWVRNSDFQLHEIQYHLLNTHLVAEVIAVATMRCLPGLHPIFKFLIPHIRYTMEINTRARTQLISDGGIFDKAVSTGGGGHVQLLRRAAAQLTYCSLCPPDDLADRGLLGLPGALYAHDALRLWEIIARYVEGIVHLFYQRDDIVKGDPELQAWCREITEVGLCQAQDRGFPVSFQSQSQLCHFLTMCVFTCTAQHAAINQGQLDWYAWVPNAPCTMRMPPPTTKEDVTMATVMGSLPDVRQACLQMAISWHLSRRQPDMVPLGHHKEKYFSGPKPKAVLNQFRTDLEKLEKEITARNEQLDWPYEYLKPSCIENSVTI
# Assay: Primary qHTS assay for inhibitors of human arachidonate 12S-lipoxygenase (ALOX12): Round 2
# Conditions: purified 12hLO, xylenol orange hydroperoxide absorbance; series mostly up to 108 µM; activity change, negative = inhibition: at the top concentration
# How it was run: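 Purified human 12hLO (150 nM final) in 25 mM Hepes, 0.01% Triton X-100, pH 7.0 was preincubated 15 min at room temperature with compound. Then 40 uM arachidonic acid was added, 30 min. Hydroperoxide was read by Fe-XO absorbance ratio 573/405 nm.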
# % is set by controls: 0 for no effect and ±100 for the full control effect; potency is the fitted concentration of half-maximal effect.
SMILES,"activity change, negative = inhibition",Potency
CCCn1nc(C(=O)Nc2sc3c(c2C(N)=O)CCC3)c2ccccc2c1=O,-4.24% (inactive),–
Cc1nn(-c2ccc(C(C)C)cc2)c(C)c1[C@@H]1C=C[C@@H](NC(=O)CC2(CC(=O)O)CCCC2)C1,9.29% (inactive),–
N#CCCc1c(O)ccc2ccccc12,-2.74% (inactive),–
O=C(NCC1(COc2ccc(C(F)(F)F)cn2)C[C@@H](O)[C@@H](O)C1)c1ccc(F)cc1 (some centres undefined),131% (inactive),–
Cc1nnc(SCc2cc(=O)[nH]c(N3CCN(Cc4ccccc4)CC3)n2)s1,-24.6% (inactive),–
CNC(=O)[C@@H](Cc1ccccc1)N1CCC[C@H]1C(=O)N1CCC1,–,22.4 µM (active)
O=C(COc1ncnc2ccccc12)Nc1cc(F)ccc1F,1.32% (inactive),–
COc1ccc(NC(=O)O[C@@H]2CO[C@H]3[C@@H]2OC[C@@H]3NC(=S)Nc2cccc3ccccc23)cc1,-26.3% (inactive),–
N#C/C(=C/c1ccco1)c1nc2ccccc2[nH]1,–,39.8 µM (active)
CC1=C(C)CC(C(=O)NCCN2CCOCC2)C(C(=O)O)C1 (centres undefined),0.372% (inactive),–
Cc1ccc(NC(=S)Nc2ncccc2C)c(C)c1,–,8.91 µM (active)
COc1cccc(CN(C(=O)c2oc3cc(Br)ccc3c2C)C2CCS(=O)(=O)C2)c1 (centres undefined),-12.2% (inactive),–
CCNC(=S)Nc1ccc(C)cc1Br,-16.7% (inactive),–
C=CCNC(=S)/N=c1/ccccn1Cc1ccccc1,–,44.7 µM (active)
CCOC(=O)C1=C(C)NC(=O)NC1c1ccc(C(=O)OC)cc1 (centres undefined),7.06% (inactive),–
O=C(CCc1ccccc1)Nc1ccc(Cl)c(C(F)(F)F)c1,-15.2% (inactive),–
COCC1CN(Cc2cn(C)c3ccc(OC)cc23)CC12CCNCC2 (centres undefined),19% (inactive),–
CCCN(C)C(=O)CCC[C@H]1NC[C@@H]2C[C@H]1CN(Cc1ccccc1)C2,-0.277% (inactive),–
CC1(OC(=O)C2CCCC2)C(=O)C=C2C=C(c3ccc(C#N)cc3)OC=C2C1=O (centres undefined),–,10 µM (active)
COC(=O)c1sc(=S)n(-c2ccccc2)c1N,–,44.7 µM (active)
O=C(CCn1ccc(=O)[nH]c1=O)N[C@@H]1COCC[C@@H]1OCc1ccccc1,19.4% (inactive),–
O=C(Cc1csc(-c2ccccc2Cl)n1)Nc1nccs1,5.87% (inactive),–
Cc1ccc(-c2nnc(SCc3ncc(-c4ccccc4)o3)o2)cc1,6.49% (inactive),–

SMILES,"activity change, negative = inhibition",Potency
O=C(COc1ccc(F)cc1)Nc1ccc2oc(-c3ccc(F)cc3)nc2c1,-35.7% (inactive),–
CCc1ccccc1NC(=O)CSc1nc2c(=O)[nH]cnc2n1CC,-4.33% (inactive),–
CC(C)Oc1ccc(NC(=O)c2cc3ccccc3o2)cc1,0.347% (inactive),–
Cc1cc(C)c(-c2csc(NC(=O)Cn3ncc4ccccc4c3=O)n2)c(C)c1,-28.9% (inactive),–
O=C(Cn1ccc2cc(Cl)ccc21)Nc1ccc2[nH]ccc2c1,1.07% (inactive),–
Cc1cccc(NC(=O)c2ccc3nc(C(C)C)oc3c2)c1C,-22.6% (inactive),–
CCOc1ccccc1NC(=O)N1CCN(Cc2nc(-c3ccc(C(=O)NC)cc3)oc2C)CC1,11.9% (inactive),–
COCc1[nH][nH]c(=O)c1C=Nc1ccc(F)cc1F,–,12.6 µM (active)
O=C(OCc1cc(Cl)c2c(c1)OCCCO2)C12CC3CC(CC(Cl)(C3)C1)C2,10.3% (inactive),–
Cc1ccc2[nH]cc(C(C(=O)O)N3CCN(S(=O)(=O)c4ccccc4)CC3)c2c1 (centres undefined),-23.2% (inactive),–
CCc1ccc(N(Cc2cccs2)C(=O)c2ccccc2C)cc1,5.57% (inactive),–
COc1ccc2c(C)c(CCC(=O)N3CCN(C)CC3)c(=O)oc2c1,-5.95% (inactive),–
COc1ccc(C2CCCCCN2C(=O)CCn2ncc(=O)c3ccccc32)cc1 (centres undefined),1.87% (inactive),–
Cc1ccc(S(=O)(=O)n2nc(-c3ccc(Cl)cc3)nc2NCc2ccccc2)cc1,-17.2% (inactive),–
Cc1nc(-c2ccccc2Cl)sc1C(=O)NC1C=CS(=O)(=O)C1 (centres undefined),-16.6% (inactive),–
COc1ccc(/C=C2/S/C(=N/N=C3\CC4CCC3(C)C4(C)C)NC2=O)cc1 (centres undefined),12.3% (inactive),–
O=C(Nc1nc2c(s1)CCCC2)c1ccccc1F,-9.3% (inactive),–
COc1ccc(-c2nc(CSCC(=O)N(C)c3ccccc3)co2)cc1,-7.47% (inactive),–
COc1cc(=O)n(-c2ccc(C)cc2)nc1C(=O)Nc1cccc(Cl)c1C,4.75% (inactive),–
COc1ccc(CCNc2ncnc3c2nnn3Cc2ccccc2)cc1,2.33% (inactive),–
O=C(Nc1ccc(Br)c2cccnc12)c1ccc(Cn2cc([N+](=O)[O-])cn2)o1,–,15.8 µM (active)
O=C(OCc1ccccc1)N1CCOCC12CCN(Cc1cccc(O)c1)CC2,18.9% [at 176 µM] (inactive),–
COc1cc(Br)c(/C=C(/C#N)C(=O)c2ccccc2)cc1O,–,10 µM (active)

SMILES,"activity change, negative = inhibition",Potency
O=[N+]([O-])c1cc(Cl)cc(/C=N/NC(=S)Nc2cc(S(=O)(=O)N3CCOCC3)ccc2Cl)c1O,–,25.1 µM (active)
CCOc1ccc(NC(=O)c2ccc(Cl)cc2)c2cccnc12,-4.2% (inactive),–
COc1cc(/C=C/c2ccc(/C=C/c3cc(OC)c(OC)c(OC)c3)cc2)cc(OC)c1OC,6.7% (inactive),–
CCN(Cc1nc(-c2ccc(OC)c(OC)c2)no1)C(=O)Nc1cccc2ccccc12,6.76% (inactive),–
Oc1ccccc1C1=NN(c2ccccc2)C(c2ccccc2)C1 (centres undefined),–,15.8 µM (active)
c1ccc2c(c1)C(=NC1CCCCC1)NC2=NC1CCCCC1,–,31.6 µM (active)
O=S(=O)(c1cc(Cl)ccc1Cl)N1CCN(Cc2ccco2)CC1,-3.3% (inactive),–
O=[N+]([O-])c1ccccc1N/N=C1\CCc2ccccc21,0.0102% (inactive),–
COCCNC(=O)COc1ccc2c(C)cc(=O)oc2c1,2.59% (inactive),–
CC(C)NC(=O)c1cccc2c1CCCN2CC(=O)NCCc1ccccc1,-6.04% (inactive),–
COc1ccc(CCc2nnc(NS(=O)(=O)Cc3ccccc3)s2)cc1,-2.97% (inactive),–
CC(=O)N1CCC(C(=O)N(C)CC(=O)Nc2ccccc2C(F)(F)F)CC1,-4.93% (inactive),–
COc1ccc(OC)c(/C=C/C(=O)Oc2ccccc2Cl)c1,29.8% (inactive),–
CCn1nc(C(=O)Nc2ccccc2Oc2ccccc2)c2ccccc2c1=O,25.4% (inactive),–
CSc1ccccc1NC(=O)Cc1ccc(Br)cc1,-6.84% (inactive),–
O=C(c1cccnc1)N(c1cc2sc(=O)oc2c2ccccc12)S(=O)(=O)c1ccccc1,–,15.8 µM (active)
Cc1cccc(NC(=O)N2CCCCCC2)c1C,7.92% (inactive),–
O=C(Cc1ccc(F)cc1)N1CCC2(CC1)NC(=O)N(c1ccccc1)N2,–,5.01 µM (active)
CCCCCn1c(=O)[nH]c2cc(C(=O)NCCN(C)CCCC)ccc2c1=O,-11.6% (inactive),–
CCCCCCCC[n+]1cccc(C(=O)N2c3c(nc(N)[nH]c3=O)NC(C)C2C)c1 (centres undefined),–,44.7 µM (active)
CC(C)Oc1ccc(NC(=O)c2ccc(Cl)cc2)cc1,11.9% (inactive),–
COC(=O)Cc1cc(=O)n(-c2nc3ccccc3s2)[nH]1,–,6.31 µM (active)
Cc1ccccc1CN(C)C(C)c1nc(-c2cccs2)no1 (centres undefined),11% (inactive),–
